{
  "source": "the supplement of paper PMC7858590",
  "note": "“And” between values parts separate entries of the source, which are not always exact repeats. Equal entries are not always repeated.",
  "data": [
    {"tested_on": "human monocyte-derived macrophages (polarized)", "test": "cell shape (eccentricity) Z-score vs DMSO control; higher = more elongated, M2-like morphology", "conditions": "5 µM; 24 h; macrophage state: M1-polarized (IFNg + TNFa), cytokines present during treatment", "description": "(§1)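 Primary-screen hits were rescreened on polarized hMDMs with the differentiating cytokines (IL-4 + IL-13 or IFNg + TNFa) kept in the medium during treatment with compound at 5 uM for 24 h. The eccentricity Z-score vs DMSO wells is averaged over experiments.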", "values": [
      {"smiles": "CC1CC(=O)c2c(ccc3c2C(=O)c2cccc(O)c2C3O)C1", "note": "(stereo not given)", "cell shape (Z-score)": -2.52},
      {"smiles": "CC[C@@H]1C(=O)N(C)c2cnc(Nc3ccc(C(=O)NC4CCN(C)CC4)cc3OC)nc2N1C1CCCC1", "cell shape (Z-score)": -1.93},
      {"smiles": "[O-][NH2+]c1ccc(O)c2ncccc12", "cell shape (Z-score)": -6.06},
      {"smiles": "O=C(NCCN1CCCCC1)c1ccc(I)cc1", "cell shape (Z-score)": 6.46},
      {"smiles": "COc1cc2ncn(-c3cc(OCc4ccccc4C(F)(F)F)c(C(N)=O)s3)c2cc1OC", "cell shape (Z-score)": 13.5},
      {"smiles": "CC1=CC(=O)CC2C1(C)CCC(C)C2(C)CC/C(C)=C\\C(=O)O", "note": "(stereo not given)", "cell shape (Z-score)": -1.21},
      {"smiles": "Clc1ccc(C(Cn2ccnc2)OCc2ccsc2Cl)c(Cl)c1", "note": "(stereo not given)", "cell shape (Z-score)": -4.98},
      {"smiles": "O=c1cc(-c2cccc3c2Sc2ccccc2S3)oc(N2CCOCC2)c1", "cell shape (Z-score)": -7.49},
      {"smiles": "Nc1nc(Nc2ccc3c(c2)CCC(N2CCCC2)CC3)nn1-c1cc2c(nn1)-c1ccccc1CCC2", "note": "(stereo not given)", "cell shape (Z-score)": -4.94},
      {"smiles": "CNC(=O)c1ccccc1Sc1ccc2c(/C=C/c3ccccn3)n[nH]c2c1", "cell shape (Z-score)": "8.44 and 13.2"},
      {"smiles": "CC[C@H]1OC(=O)[C@H](C)[C@@H](O[C@H]2C[C@@](C)(OC)[C@@H](O)[C@H](C)O2)[C@H](C)[C@@H](O[C@@H]2O[C@H](C)C[C@H](N(C)C)[C@H]2O)[C@](C)(O)C[C@@H](C)C(=O)[C@H](C)[C@@H](O)[C@]1(C)O", "cell shape (Z-score)": -5.37},
      {"smiles": "COc1cc(OC)c(/C=C/S(=O)(=O)Cc2ccc(OC)c(NCC(=O)O)c2)c(OC)c1", "cell shape (Z-score)": -2.86},
      {"smiles": "CC(C)(C)n1nc(-c2cccc3ccccc23)c2c(N)ncnc21", "cell shape (Z-score)": 6.74},
      {"smiles": "C=CCn1c(=O)c2cnc(Nc3ccc(N4CCN(C)CC4)cc3)nc2n1-c1cccc(C(C)(C)O)n1", "cell shape (Z-score)": 5.45},
      {"smiles": "CC(C)(C)c1cc(C(=O)/C=C/c2ccc(C(=O)O)cc2)cc(C(C)(C)C)c1", "cell shape (Z-score)": -7.58},
      {"smiles": "CC1(C)C[C@@H]1C(=O)N/C(=C\\CCCCSC[C@H](N)C(=O)O)C(=O)O", "cell shape (Z-score)": 5},
      {"smiles": "O=C1Cc2c([nH]c3ccc([N+](=O)[O-])cc23)-c2ccccc2N1", "cell shape (Z-score)": 4.68},
      {"smiles": "C=C(c1ccc(C(=O)O)cc1)c1cc2c(cc1C)C(C)(C)CCC2(C)C", "cell shape (Z-score)": 8.49},
      {"smiles": "Cc1cc(O)cc(=O)o1", "cell shape (Z-score)": 7.71},
      {"smiles": "Nc1nc(Nc2ccccc2)nc2c1ncn2C1OC(CO)C(O)C1O", "note": "(stereo not given)", "cell shape (Z-score)": 2.02}
    ]},
    {"tested_on": "human monocyte-derived macrophages (polarized)", "test": "cell shape (eccentricity) Z-score vs DMSO control; higher = more elongated, M2-like morphology", "conditions": "5 µM; 24 h; macrophage state: M2-polarized (IL-4 + IL-13), cytokines present during treatment", "description": "as §1", "values": [
      {"smiles": "CC(Nc1nc(N2CCCC2)nc2ccccc12)c1ccccc1", "note": "(stereo not given)", "cell shape (Z-score)": -11.8},
      {"smiles": "OC1(c2ccc(Cl)c(C(F)(F)F)c2)CCN(CCCC(c2ccc(F)cc2)c2ccc(F)cc2)CC1", "note": "[Penfluridol]", "cell shape (Z-score)": -10.9},
      {"smiles": "C[C@@]12C[C@]3(O)O[C@H](O1)C1(COC(=O)c4ccccc4)[C@H]3C[C@@]12O[C@@H]1O[C@H](COC(=O)c2ccccc2)[C@@H](O)[C@H](O)[C@H]1O", "cell shape (Z-score)": -2.92},
      {"smiles": "N#CN=C(NCCCCCCOc1ccc(Cl)cc1)Nc1ccncc1", "cell shape (Z-score)": -5.22},
      {"smiles": "COc1ccc(/C=C/C(=O)c2ccc(O)cc2O)cc1", "cell shape (Z-score)": -3.18},
      {"smiles": "O=C1NC(=O)/C(=C/c2ccc3nccc(-c4ccncc4)c3c2)S1", "cell shape (Z-score)": -2.56},
      {"smiles": "CC(C)c1ccc(Cn2ccc3c4c(N)nc(NC5CC5)nc4ccc32)cc1", "cell shape (Z-score)": -11},
      {"smiles": "OC(CN1CCNCC1)Cn1c2ccc(Br)cc2c2cc(Br)ccc21", "note": "(stereo not given)", "cell shape (Z-score)": -13.7},
      {"smiles": "C=C(C(=O)O)[C@@H]1CC[C@@]2(C)CC[C@H](O)[C@@]2(C(C)=O)C1", "cell shape (Z-score)": -6.45},
      {"smiles": "C=C1C(=O)OC2CC3(C)CCC=C(CO)C3CC12", "note": "(stereo not given)", "cell shape (Z-score)": -5.59},
      {"smiles": "c1ccc2cc(C3=NCCN3)ncc2c1", "cell shape (Z-score)": 0.271},
      {"smiles": "CC1=CC(=O)c2ccccc2C1=O", "cell shape (Z-score)": -2.13},
      {"smiles": "OCc1ccc(-c2ccc(-c3ccc(CO)s3)o2)s1", "cell shape (Z-score)": -20.9},
      {"smiles": "CCCCC[C@H](O)/C=C/[C@H]1[C@H](O)CC(=O)[C@@H]1CCCCCCC(=O)O", "cell shape (Z-score)": -28.2},
      {"smiles": "O=C(CCCc1ccc(-c2ccccc2F)cc1)Nc1ccc(O)cc1", "cell shape (Z-score)": -9.79}
    ]}
  ]
}
